# Assay results reported in PubChem BioAssay (NCI).
# Compounds without any hit were thinned out: in the full panel of roughly 79,000, 15% have a hit. Unmarked numbers belong to inactive results. Calls of active or inactive are those of the source. Cut-off read from the data, not from the text of the source: active = growth inhibition above about 70%; inactive = the rest.
# Assays:
# [1] = NCI Yeast Anticancer Drug Screen. Data for the rad52 strain (AID 147);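 note: 0% = growth of vehicle-treated control cultures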; settings: S. cerevisiae rad52 mutant growth inhibition, hits give high values
# In short: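 Screen used a yeast mutant impaired in DNA repair. After compound exposure, growth was measured. Values reflect inhibition compared with vehicle-treated cells.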
# [2] = NCI Yeast Anticancer Drug Screen. Data for the wt1 strain (AID 149);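 note: 0% = growth of vehicle-treated wt1 cultures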; settings: S. cerevisiae wt1 strain (SPY 50644) growth inhibition, hits give high values
# In short: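 Each compound is tested on wt1 yeast and the loss of growth versus vehicle gives the inhibition value.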
# [3] = NCI Yeast Anticancer Drug Screen. Data for the rad50EPP+ strain (AID 151);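 note: 0% = growth of vehicle-treated control cultures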; settings: S. cerevisiae rad50 mutant strain, hits give high values
# In short: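 Exposing the rad50EPP+ strain to each compound, growth was compared with vehicle-only cultures to give inhibition.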
# [4] = NCI Yeast Anticancer Drug Screen. Data for the mgt1 strain (AID 153); settings: S. cerevisiae mgt1 mutant growth inhibition, hits give high values
# In short: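 Genetically defined yeast (mgt1) treated with compound; inhibition of growth expressed against vehicle-treated controls.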
# [5] = NCI Yeast Anticancer Drug Screen. Data for the rad50 strain (AID 155);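 note: 0% = growth of vehicle-only cultures of the same strain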; settings: S. cerevisiae rad50 strain growth inhibition, hits give high values
# In short: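 Vehicle-treated cultures provide the reference for the growth inhibition reported for compound-exposed, repair-deficient yeast.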
# [6] = NCI Yeast Anticancer Drug Screen. Data for the mec2-1 strain (AID 157); settings: S. cerevisiae mec2-1 strain, hits give high values
# In short: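 Readout is yeast growth inhibition, normalised to vehicle-treated controls, in the mec2-1 strain exposed to compound.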
# [7] = NCI Yeast Anticancer Drug Screen. Data for the rad14 strain (AID 159);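 note: 0% = growth of vehicle-treated control cultures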; settings: S. cerevisiae rad14 strain growth inhibition, hits give high values
# In short: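 Inhibition of growth is reported for a repair-deficient yeast mutant following compound treatment, calculated relative to cultures that received vehicle.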
# [8] = NCI Yeast Anticancer Drug Screen. Data for the sgs1 mgt1 strain (AID 161);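 note: 0% = growth of cultures given vehicle only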; settings: S. cerevisiae sgs1 mgt1 strain, hits give high values
# In short: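 Compounds are added to genetically altered yeast, and growth is compared with cultures given vehicle alone to give percent inhibition.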
# [9] = NCI Yeast Anticancer Drug Screen. Data for the CLN2oe strain (AID 163);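 note: 0% = growth of vehicle-only control cultures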; settings: S. cerevisiae CLN2oe strain, hits give high values
# In short: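 Values reflect how much compound exposure reduced yeast growth, referenced to vehicle-exposed cells. Assay organism is a strain with a defined genetic change affecting cell-cycle control.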
# [10] = NCI Yeast Anticancer Drug Screen. Data for the cln2 rad14 strain (AID 165);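 note: 0% = growth equal to vehicle treated cultures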; settings: S. cerevisiae cln2 rad14 strain, hits give high values
# In short: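 Relative to vehicle controls, growth inhibition of compound-treated cln2 rad14 yeast was recorded.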
# [11] = NCI Yeast Anticancer Drug Screen. Data for the bub3 strain (AID 167); settings: S. cerevisiae bub3 mutant strain, hits give high values
# In short: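 Mutant yeast screening strain plus compound; vehicle-treated cultures serve as the 0% inhibition reference.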
# [12] = NCI Yeast Anticancer Drug Screen. Data for the wt2 strain (AID 169); settings: S. cerevisiae wt2 strain growth inhibition, hits give high values
# In short: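 Values express reduction in yeast growth under compound treatment, referenced to vehicle-treated cells.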
# [13] = NCI Yeast Anticancer Drug Screen. Data for the mlh1 strain (AID 171);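 note: 0% = growth of vehicle-treated control cultures of the same strain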; settings: S. cerevisiae mlh1 strain growth inhibition, hits give high values
# In short: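 Steps: expose the defined-mutant yeast strain to compound; expose a parallel culture to vehicle; measure growth; express compound effect as inhibition relative to the vehicle culture.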
# [14] = NCI Yeast Anticancer Drug Screen. Data for the sgs1 strain (AID 173);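 note: 0% = growth of vehicle-only control cultures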; settings: S. cerevisiae sgs1 mutant, hits give high values
# In short: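 Treat defined-mutant yeast with compound; measure growth; calculate inhibition relative to vehicle-treated cells.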
# [15] = NCI Yeast Anticancer Drug Screen. Data for the mlh1 rad18 strain (AID 175); settings: S. cerevisiae mlh1 rad18 strain growth inhibition, hits give high values
# In short: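 Test agents were incubated with a yeast strain of defined genotype (DNA damage repair defect). Inhibition of growth was derived by comparison with vehicle-exposed cultures.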
# [16] = NCI Yeast Anticancer Drug Screen. Data for the rad18 strain (AID 177); settings: S. cerevisiae rad18 mutant growth inhibition, hits give high values
# In short: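 A genetically defined yeast mutant impaired in DNA damage repair was treated with test compounds, then its growth was measured against cultures receiving vehicle alone.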
# [17] = at 5.0 µM (retest, dose inferred, filed as 0.5)
# [18] = at 50.0 µM (retest, dose inferred, filed as 5.0)
compound,measurement,setting,value
CC(O)=NC(Cc1ccc2ccccc2c1)C(O)=NC(Cc1ccc(Cl)cc1)C(O)=NC(Cc1c[nH]c2ccccc12)C(O)=NC(CO)C(O)=NC(Cc1ccc(O)cc1)C(O)=NC(CCCN=C(N)N)C(O)=NC(CC(C)C)C(O)=NC(CCCN=C(N)N)C(=O)N1CCCC1C(O)=NC(C)C(=N)O (stereo not drawn),growth inhibition,[1]; at 1.2 µM,-7%
same,growth inhibition,[1]; at 3.7 µM,-8%
same,growth inhibition,[1]; at 11.0 µM,-4%
same,growth inhibition,[1]; at 33.0 µM,4%
same,growth inhibition,[1]; at 100.0 µM,16%
same,growth inhibition,[2]; at 1.2 µM,-2%
same,growth inhibition,[2]; at 3.7 µM,-4%
same,growth inhibition,[2]; at 11.0 µM,-5%
same,growth inhibition,[2]; at 33.0 µM,-3%
same,growth inhibition,[2]; at 100.0 µM,-1%
same,growth inhibition,[3]; at 1.2 µM,-4%
same,growth inhibition,[3]; at 3.7 µM,2%
same,growth inhibition,[3]; at 11.0 µM,11%
same,growth inhibition,[3]; at 33.0 µM,16%
same,growth inhibition,[3]; at 100.0 µM,11%
same,growth inhibition,[4]; at 1.2 µM,-3%
same,growth inhibition,[4]; at 3.7 µM,-2%
same,growth inhibition,[4]; at 11.0 µM,-4%
same,growth inhibition,[4]; at 33.0 µM,-5%
same,growth inhibition,[4]; at 100.0 µM,6%
same,growth inhibition,[5]; at 1.2 µM,-5%
same,growth inhibition,[5]; at 3.7 µM,-2%
same,growth inhibition,[5]; [17],-9%
same,growth inhibition,[5]; at 11.0 µM,1%
same,growth inhibition,[5]; at 33.0 µM,3%
same,growth inhibition,[5]; [18],16%
same,growth inhibition,[5]; at 50.0 µM,18.1%
same,growth inhibition,[5]; at 100.0 µM,25%
same,growth inhibition,[6]; at 1.2 µM,-2%
same,growth inhibition,[6]; at 3.7 µM,-3%
same,growth inhibition,[6]; [17],-14%
same,growth inhibition,[6]; at 11.0 µM,-4%
same,growth inhibition,[6]; at 33.0 µM,-2%
same,growth inhibition,[6]; [18],-6%
same,growth inhibition,[6]; at 50.0 µM,1.1%
same,growth inhibition,[6]; at 100.0 µM,3%
same,growth inhibition,[7]; at 1.2 µM,-5%
same,growth inhibition,[7]; at 3.7 µM,1%
same,growth inhibition,[7]; at 11.0 µM,4%
same,growth inhibition,[7]; at 33.0 µM,7%
same,growth inhibition,[7]; at 100.0 µM,24%
same,growth inhibition,[8]; [17],2%
same,growth inhibition,[8]; [18],20%
same,growth inhibition,[8]; at 50.0 µM,3%
same,growth inhibition,[9]; at 1.2 µM,-4%
same,growth inhibition,[9]; at 3.7 µM,0%
same,growth inhibition,[9]; at 11.0 µM,3%
same,growth inhibition,[9]; at 33.0 µM,19%
same,growth inhibition,[9]; at 100.0 µM,32%
same,growth inhibition,[10]; [17],-5%
same,growth inhibition,[10]; [18],18%
same,growth inhibition,[10]; at 50.0 µM,12.2%
same,growth inhibition,[11]; at 1.2 µM,-2%
same,growth inhibition,[11]; at 3.7 µM,-1%
same,growth inhibition,[11]; [17],39%
same,growth inhibition,[11]; at 11.0 µM,-4%
same,growth inhibition,[11]; at 33.0 µM,-1%
same,growth inhibition,[11]; [18],32%
same,growth inhibition,[11]; at 50.0 µM,19.9%
same,growth inhibition,[11]; at 100.0 µM,1%
same,growth inhibition,[12]; at 1.2 µM,-9%
same,growth inhibition,[12]; at 3.7 µM,-10%
same,growth inhibition,[12]; at 11.0 µM,-2%
same,growth inhibition,[12]; at 33.0 µM,11%
same,growth inhibition,[12]; at 100.0 µM,2%
same,growth inhibition,[13]; at 1.2 µM,-7%
same,growth inhibition,[13]; at 3.7 µM,-4%
same,growth inhibition,[13]; at 11.0 µM,-3%
same,growth inhibition,[13]; at 33.0 µM,3%
same,growth inhibition,[13]; at 100.0 µM,17%
same,growth inhibition,[14]; at 1.2 µM,-21%
same,growth inhibition,[14]; at 3.7 µM,-18%
same,growth inhibition,[14]; at 11.0 µM,-17%
same,growth inhibition,[14]; at 33.0 µM,3%
same,growth inhibition,[14]; at 100.0 µM,44%
same,growth inhibition,[15]; [17],52%
same,growth inhibition,[15]; [18],70% (active)
same,growth inhibition,[15]; at 50.0 µM,58.4%
same,growth inhibition,[16]; at 1.2 µM,-6%
same,growth inhibition,[16]; at 3.7 µM,-6%
same,growth inhibition,[16]; at 11.0 µM,-3%
same,growth inhibition,[16]; at 33.0 µM,1%
same,growth inhibition,[16]; at 100.0 µM,35%
